Hits are enriched below; roughly 10% of the tested compounds scored in any of these assays.
HPGD inh = blocks human HPGD enzyme activity; P15428; purified HPGD, NADH fluorescence kinetic, PGE2 substrate; Potency, µM, for the others: at the highest dose activity change, negative = inhibition, usual class: inhibitors; 150,000 compounds, 4.3% hits; note: potency is the fitted concentration of half-maximal effect
Target sequence (P15428 whole entry, looked up): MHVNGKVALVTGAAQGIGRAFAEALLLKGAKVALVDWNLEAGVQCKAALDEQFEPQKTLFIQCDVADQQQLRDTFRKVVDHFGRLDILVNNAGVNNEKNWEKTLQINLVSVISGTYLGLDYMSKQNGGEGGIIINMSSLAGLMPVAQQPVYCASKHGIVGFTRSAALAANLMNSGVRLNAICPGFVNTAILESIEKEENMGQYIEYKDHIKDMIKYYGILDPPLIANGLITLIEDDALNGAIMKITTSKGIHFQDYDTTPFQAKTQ
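NADH formation kinetics: reaction with 30 uM PGE2 and 1 mM NAD+ (final), 20 nM enzyme, Tris-HCl pH 8 with Tween 20, after 15 min compound preincubation at room temperature. Fluorescence change, last versus first of five reads.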
Lamin A splicing = modulators of lamin A splicing. Potency, µM (doses to about 46.1 µM), inactives show top-dose ratio change, negative = inhibition, most hits filed as inhibitors. HeLa LMNA splicing GFP/RFP minigene ratio, 48 h. 200,000 compounds, 0.01% hits; active = well fitted inhibition curve with a large enough effect in the signal ratio, with a control signal flat, not every such curve was filed as active; inconclusive = small, poorly fitted or top-dose-only effect, or effect the other way, or a change in a side signal; the % refers to the signal ratio; note: potency is the fitted concentration of half-maximal effect
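Read-out is the ratio of GFP to DsRed2 object intensity, acquired by 488 nm laser-scanning cytometry on HeLa lamin A-EGFP minigene reporter cells. Compound incubation 48 hrs at 37 °C in Opti-MEM with 2% FBS; DMSO 0.5% final.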
PNC inhibitor = blocks assembly of the perinucleolar compartment | PC3M PTB-GFP, PNC prevalence imaging, 16 h; active compounds read low | activity change (PNC), negative = inhibition, % at 10 µM | 140,000 compounds, 3.1% hits | AID 2417;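 active = readout at or below -70, meaning at least 70% loss of cells showing the perinucleolar compartment, a nuclear body marking cancer cells; inconclusive = readout between -30 and a set limit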;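 note: plate controls were DMSO wells for no effect and camptothecin positive control wells for full effect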
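Read-out is percentage of cells bearing a perinucleolar compartment, from automated 20x imaging of fixed, Hoechst-stained PC3M PTB-GFP cells. Cells were seeded 4 h, then exposed 16 h to compound (23 nl of library stock) in duplicate plates.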
KinaseGlo FLuc = counter-screen: inhibitors of Kinase-Glo firefly luciferase; Q27757; Kinase-Glo luciferase, ATP luminescence, 8 min; Potency, µM (highest dose often 38.3 µM), for the others: top-dose activity change, negative = inhibition, most hits filed as inhibitors; 200,000 compounds, 0.28% hits; AID 1379; active = well fitted inhibition curve with a large enough effect; inconclusive = small, poorly fitted or top-dose-only effect; note: potency is the fitted concentration of half-maximal effect; nearly all actives have a fitted effect of over 60% in size
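Inhibition of Kinase-Glo luciferase light generation was assessed at 10 uM ATP in pH 7.2 imidazole buffer, with luminescence measured after eight minutes at ambient temperature.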
ALDH1A1 inh = inhibitors of human aldehyde dehydrogenase 1A1; P00352; Purified ALDH1A1, NADH fluorescence, propionaldehyde substrate; Potency, µM (highest dose often 75.3 µM), without a hit: top-dose activity, negative = inhibition, usual class: inhibitors; 220,000 compounds, 7.3% hits; AID 1030;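 note: potency is the fitted concentration of half-maximal effect; plate controls were no enzyme wells and a reference inhibitor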
IMPase cell inh = cell-permeable inhibitors of inositol monophosphatase (IMPase); inhibition (IP1 accumulation), % at 46.1 µM; CHO-M1 cells, IP1 accumulation, HTRF TR-FRET ratio; AID 901; 120,000 tested, under 10 active; active = well fitted curve in the direction sought with a large enough effect in the signal ratio, not every such curve was filed as active; inconclusive = small, poorly fitted or top-dose-only effect, or a change in a side signal; inactive = no such curve, though single readings can be large or run the other way; the % refers to the signal ratio;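 note: cells stimulated with carbachol in lithium chloride buffer; plate controls were DMSO basal wells for no effect and reference inhibitor wells for full effect; higher means more IMPase inhibition seen as more IP1 and lower FRET ratio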
Target sequence (P97697 whole entry, looked up): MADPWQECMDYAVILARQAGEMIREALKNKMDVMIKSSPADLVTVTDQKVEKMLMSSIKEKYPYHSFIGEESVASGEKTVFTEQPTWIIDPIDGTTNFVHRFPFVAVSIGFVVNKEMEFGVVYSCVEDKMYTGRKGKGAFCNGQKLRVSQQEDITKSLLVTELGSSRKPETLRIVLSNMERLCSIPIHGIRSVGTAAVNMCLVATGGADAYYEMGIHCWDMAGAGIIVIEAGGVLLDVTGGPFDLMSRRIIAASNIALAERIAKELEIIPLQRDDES
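The IP-One HTRF competitive assay in carbachol-stimulated CHO-M1 cells quantifies cellular IP1. Compounds spanned up to 46 uM final, and activity is expressed as AC50 from concentration-response fits of the ratio and donor data.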
An asterisk follows results filed as active; ? = inconclusive; / = not tested or not shown; [ ] = dose if it differs, or a comment. Unless noted, calls come from the whole dose curve; as a rule, active = well fitted inhibition curve with a large enough effect (not every such curve was filed as active); inconclusive = small, poorly fitted or top-dose-only effect, or another doubt; inactive = no such curve, though single readings can be large or run the other way. Unless noted, % is set by controls: 0 for no effect and ±100 for the full control effect.

SMILES	HPGD inh	Lamin A splicing	PNC inhibitor	KinaseGlo FLuc	ALDH1A1 inh	IMPase cell inh
C=CCNc1nc2c3ccccc3n(C(C)=O)c2s1	-3%	8%	-17	-3%	28µM*	3
N#C/C(=C\c1c(N2CCCCCC2)nc2ccccn2c1=O)C(=O)NCc1ccco1	/	/	/	/	13µM*	/
COc1cc(-c2noc(C3CC(=O)N(c4cc(C)ccc4C)C3)n2)cc(OC)c1OC (centres undefined)	/	-11%[46 µM]	/	/	/	/
O=[N+]([O-])c1ccc(-n2nnnc2CN2CCOCC2)cc1	/	?	/	-3%	7%	/
Cc1cc(-c2csc(NC(=O)c3ccc(=O)n(C)n3)n2)c(C)n1CC1CCCO1 (centres undefined)	-10%	-3%	?	-14%	20µM*	-13
Cc1cccc(NC(=O)CC2S/C(=N/c3nccs3)N(C)C2=O)c1 (centres undefined)	-3%	3%	10	0%	11%	-7
CS(=O)(=O)Cc1cc(Sc2ccccc2)nc(-c2ccncc2)n1	/	-10%[9.22 µM]	/	1%	11µM*	/
O=C1CS/C(=C/C(=O)c2ccccc2)N1	20µM*	-3%	?	-9%	-7%	-3
S=c1[nH]nc(-c2cccc(Br)c2)o1	-22%	13%	?	0%	6.3µM*	?
Fc1ccc(CSc2nnc(-c3cccnc3)n2Cc2ccco2)cc1	-17%	4%	-8	-1%	-5%	5
CC(=O)Nc1ccc(NC(=O)c2ccccc2Sc2ccc([N+](=O)[O-])cc2Cl)cc1	-17%	?	-80*	0%	?	-7
C=C1/C(=C\C=C2/CCC[C@]3(C)C([C@H](C)CCCC(C)(C)O)CC[C@@H]23)C[C@@H](O)C[C@@H]1O (some centres undefined)	/	/	/	/	-2%	/
CCS(=O)(=O)c1nc2ccccc2n1CC(=O)Nc1ccccc1C(=O)OC	/	/	/	/	/	7
CO[C@@H]1COC(=O)[C@H]2CCCN2C(=O)C/C=C\[C@@H](C)[C@H](OC)COC(=O)[C@H]2CCCN2C(=O)C/C=C\[C@H]1C	/	/	/	/	-2%[13.5 µM]	/
CCCC(CCC)C(=O)NC1CC(=O)N(c2ccc3c(c2)OCCO3)C1 (centres undefined)	/	5%[46 µM]	/	/	/	/
Cc1ccc2nc(NC(=O)CSc3ncnc4c3oc3ccccc34)sc2c1	-18%	-3%	-108*	0%	7%	-2
Cc1cc(N=NC(=O)c2ccccc2)ccc1O	/	-10%[46 µM]	/	-3%	22µM*	/
c1ccc2c(c1)[nH]c1c(N3CCOCC3)ncnc12	-14%	-10%	-119*	8%	?	2
O=C(CSc1nnc(-c2cccs2)n1CC1CCCO1)N1CCCC1 (centres undefined)	/	/	/	4%	-2%	/
CCCCN(C(=O)CSc1nncn1-c1ccccc1OC)c1c(N)n(Cc2ccccc2)c(=O)[nH]c1=O	/	-7%[46 µM]	/	-3%	2.2µM*	/
CC(=O)Nc1ccc(C2NC(C(=O)O)CCC2C)cc1 (centres undefined)	/	/	/	/	3%[13.5 µM]	/
CS(=O)(=O)c1ccc(C(=O)Nc2ccccc2N2CCOCC2)c(Cl)c1	/	6%[46 µM]	/	4%	2%	/
O=C(CSc1cn(Cc2ccccc2)c2ccccc12)Nc1nccs1	-10%	7%	-27	-2%	14µM*	7
Cc1c(NC(=O)C(C)(C)Oc2ccc(Cl)cc2)cccc1-c1nc2ncccc2o1	/	/	/	/	/	8
Cc1cc(C)cc(NC(=O)CSc2nnc(CNC(=O)c3c(F)cccc3Cl)o2)c1	/	/	/	/	/	8
SMILES	HPGD inh	Lamin A splicing	PNC inhibitor	KinaseGlo FLuc	ALDH1A1 inh	IMPase cell inh
O=C(Nc1ccccc1Cl)c1cccc(COc2cc(Cl)ccc2Cl)c1	?	27%	17	-2%	3%	-12
Cc1ccccc1N=CC1=C(O)c2ccccc2C1=O	/	/	/	13µM*	?	/
Cc1ccccc1-c1nc(CNC(=O)NC2CCCCC2)c(C)o1	/	10%[46 µM]	/	/	/	/
COc1ccc(NC(=O)/C(Cl)=C(/Cl)S(=O)(=O)Cc2ccccc2)cn1	-27%	?	-21	0%	1.3µM*	4
CCN1C(C(=O)c2ccccc2)=C(OC(=O)c2ccccc2OC)c2ccccc2S1(=O)=O	/	/	/	/	/	11
O=c1c2ccccc2c(C=NCCCN2CCOCC2)c(O)n1Cc1ccccc1	-27%	?	-21	-8%	14µM*	5
O=C1OC(c2ccccc2)/C(=C(/O)c2ccc(Cl)cc2)C1=O (centres undefined)	35µM*	2%	3	-2%	38µM*	-13
Cc1ccccc1N1C(=O)c2cccc3c(N(C)CCO)ccc(c23)C1=O	-19%	-10%	-80*	1%	?	6
O=C(CCCCCN1C(=O)c2ccccc2C1=O)NCCc1nc2ccccc2[nH]1	-6%	-3%	47	-2%	11µM*	0
CC[n+]1c(/C=C2\C=C(C)CC(C)(C)C2)sc2ccccc21	-24%	?	4	6%	?	13
Cc1cccc(N=Cc2[nH]c3ccc(Br)c(Cl)c3c2O)c1	14µM*	5%	11	-4%	4.5µM*	/
O=C1N=C(N2CCC(Cc3ccccc3)CC2)S/C1=C/c1cn[nH]c1-c1ccccc1	25µM*	7%	-1	-1%	-8%	8
O=C(CSCc1ccccc1)NNC(=S)Nc1cccc(Cl)c1Cl	-10%	-10%	10	4%	3.5µM*	13[1.84 µM]
CC(C)=CCC/C(C)=C/C=C/C1=CC2(C)CC1(C)C(/C=C(\C)CCC=C(C)C)CC2=O (centres undefined)	/	/	/	/	-14%[13.5 µM]	/
CCc1cccc2c(C(=O)CCl)c[nH]c12	/	?	?	/	8.9µM*	-6
COCCNC(=O)CSCc1c(F)cccc1Cl	22µM*	-2%	42	1%	11%	3
O=C1[C@@H]2[C@H]3[C@H](O)[C@H](O)C/C(=N/OCc4ccccc4)[C@@H]3CC[C@H]2C(=O)N1c1ccc(F)cc1F	/	/	/	/	-1%[13.5 µM]	/
Cn1c(=O)cc(SCC(=O)Nc2ccc3c(c2)OCO3)c2ccccc21	/	-16%	?	/	7%	-9
CCCCSc1nnc2[nH]c(=O)cc(N)n12	16µM*	5%	25	18%	?	0
COc1ccc(CNC(=O)C2CCC(CNS(=O)(=O)c3cccc4nsnc34)CC2)cc1 (centres undefined)	-3%	3%	?	-4%	?	-4
O=C1Nc2ccccc2/C1=N\N=C\C1=C(N2CCOCC2)C(=C\c2ccccc2)/CC1	-7%	20%	-26	?	10µM*	-1
Cc1cc(C)cc(NC(=O)CN2CCCN(S(=O)(=O)c3ccc(Br)s3)CC2)c1	-12%	?	12	0%	?	12
